Screens deposited in PubChem by The Scripps Research Institute Molecular Screening Center.
CHO-K1 Ca ag = nonselective activator or artifact in parental CHO-K1 cells | Fluo-8 calcium fluorescence; scaled to maximal ATP response, vehicle zero | AID 602248 | activation, % at 3 µM | actives 0.48% (n = 360,000); in the data active = activation above about 15%;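 note: untransfected CHO-K1 host cells lacking M1 receptor as counterscreen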
M1 antag = antagonists of human M1 muscarinic receptor; inhibition, % at 3 µM; P11229; actives 1.3% (n = 360,000); CHO-K1 hM1, Fluo-8 calcium fluorescence, ACh EC80 antagonist; AID 588852;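 active = percent inhibition above its own plate's cutoff, namely the mean of that plate's compound wells plus 3 SD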;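 note: peak over basal fluorescence ratio during 140 s after agonist addition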
Target sequence (P11229 whole entry, looked up): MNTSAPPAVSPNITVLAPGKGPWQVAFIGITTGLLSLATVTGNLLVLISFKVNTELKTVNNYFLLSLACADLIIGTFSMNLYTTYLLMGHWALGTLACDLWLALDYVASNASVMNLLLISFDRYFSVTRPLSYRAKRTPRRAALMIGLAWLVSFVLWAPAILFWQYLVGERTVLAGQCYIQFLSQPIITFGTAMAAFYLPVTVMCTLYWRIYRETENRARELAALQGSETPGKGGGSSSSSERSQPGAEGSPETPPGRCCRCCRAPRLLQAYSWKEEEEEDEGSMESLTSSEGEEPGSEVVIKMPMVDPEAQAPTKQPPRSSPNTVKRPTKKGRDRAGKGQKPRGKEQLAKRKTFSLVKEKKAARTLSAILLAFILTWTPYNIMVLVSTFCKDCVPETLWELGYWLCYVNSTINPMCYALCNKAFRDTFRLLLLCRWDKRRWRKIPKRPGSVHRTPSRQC
M1 PAM = potentiates human M1 receptor response to acetylcholine | actives 0.088% (n = 360,000) | P11229 | activation, % at 3 µM | CHO-K1 hM1, Fluo-8 calcium fluorescence, ACh EC20; 0% = ACh EC20, 100% = maximal ACh | AID 588819; in the data active = activation above about 19%, passing the limit was not always enough
M1 ag = activates human CHRM1 receptor. CHO-K1 hM1, Fluo-8 calcium fluorescence, agonist mode; 0% DMSO, 100% acetylcholine EC100. activation, % at 3 µM. actives 0.33% (n = 360,000). AID 588814;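 active = activation above the run's mean compound activation plus 3 SD, cut at about 16% in these data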;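 note: peak over basal fluorescence ratio within a 140 s kinetic read after compound addition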
CHO-K1 Ca antag = M1 antagonist counterscreen hit in parental CHO-K1 cells. ATP-induced calcium, Fluo-8 fluorescence. inhibition, % at 3 µM. actives 0.6% (n = 360,000);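 active = inhibition above a per-plate cutoff, the plate's mean sample inhibition plus 3 SD, cut at about 24% in these data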
M1 PAM parental = M1 PAM counterscreen hit in parental CHO-K1 cells. actives 0.02% (n = 360,000). ATP EC20, Fluo-8 calcium fluorescence; 0% at ATP EC20, 100% at ATP max. activation, % at 3 µM;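 active = activation above the run cutoff, the mean activation of all test compounds plus 3 SD, cut at about 40% in these data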;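 note: peak over basal fluorescence ratio in a 140 s read after ATP addition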
A number is an active result. A selection: hits, their analogues and other compounds. The true share with any hit is near 2.3%.

Screening COCc1nc(-c2ccc(-c3ccccc3)nc2OC)no1 returned CHO-K1 Ca ag inactive, M1 antag inactive, M1 PAM inactive, M1 ag inactive, CHO-K1 Ca antag inactive and M1 PAM parental inactive.
`C=CCc1cccc2cc(C(=O)Nc3ccc(S(=O)(=O)Nc4nnc(CC)s4)cc3)c(=O)oc12` gave CHO-K1 Ca ag inactive, M1 antag inactive, M1 PAM inactive, M1 ag inactive, CHO-K1 Ca antag inactive and M1 PAM parental inactive.
For O=C(COc1ccc(S(=O)(=O)NC2CCCCC2)cc1)N1CCN(c2cccc(Cl)c2)CC1 the results were CHO-K1 Ca ag inactive, M1 antag 26, M1 PAM inactive, M1 ag inactive, CHO-K1 Ca antag inactive and M1 PAM parental inactive.
CCOC(=O)c1oc2ccc(Br)cc2c1COC(=O)C1=COCCO1 was read as CHO-K1 Ca ag inactive, M1 antag 56.9, M1 PAM inactive, M1 ag inactive, CHO-K1 Ca antag inactive and M1 PAM parental inactive.
For CC(=O)Nc1ccc(NC(=O)CC2(CC(=O)N3CCOCC3)CCCC2)cc1 the results were CHO-K1 Ca ag inactive, M1 antag inactive, M1 PAM inactive, M1 ag inactive, CHO-K1 Ca antag inactive and M1 PAM parental inactive.
For Cc1ccc(CS(=O)(=O)c2ncc(Cl)c(C(=O)Nc3ccc(OC(F)F)cc3)n2)cc1 the results were CHO-K1 Ca ag inactive, M1 antag inactive, M1 PAM inactive, M1 ag inactive, CHO-K1 Ca antag 24 and M1 PAM parental inactive.
Screening COc1cccc(CCNC(=O)CCc2nnc(-c3cc(C)oc3C)o2)c1 returned CHO-K1 Ca ag inactive, M1 antag inactive, M1 PAM inactive, M1 ag inactive, CHO-K1 Ca antag inactive and M1 PAM parental inactive.
`CCO[C@@H]1OC(C(=O)NCc2ccccc2)=C[C@H](c2ccc(Br)cc2)[C@H]1CCCO` gave CHO-K1 Ca ag inactive, M1 antag 68, M1 PAM inactive, M1 ag inactive, CHO-K1 Ca antag inactive and M1 PAM parental inactive.
O=C(COC(=O)/C=C/c1cccc(F)c1)Nc1ncccn1 was read as CHO-K1 Ca ag inactive, M1 antag inactive, M1 PAM 24, M1 ag inactive, CHO-K1 Ca antag inactive and M1 PAM parental inactive.
O=C(Cc1ccc(F)cc1)Nc1nc(-c2ccc(F)cc2)cs1 was read as CHO-K1 Ca ag inactive, M1 antag 34.9, M1 PAM inactive, M1 ag inactive, CHO-K1 Ca antag inactive and M1 PAM parental inactive.
Screening COc1ccc(C(=O)NCC(C)(C)N2CCOCC2)cc1S(=O)(=O)N1CCCC1 returned CHO-K1 Ca ag inactive, M1 antag inactive, M1 PAM inactive, M1 ag inactive, CHO-K1 Ca antag inactive and M1 PAM parental inactive.
For COc1cc(OC)c(OC)cc1CNC(=O)c1cccc(S(=O)(=O)N2CCc3ccccc3C2)c1 the results were CHO-K1 Ca ag inactive, M1 antag 35.6, M1 PAM inactive, M1 ag inactive, CHO-K1 Ca antag inactive and M1 PAM parental inactive.
`O=c1c2cc(C(F)(F)F)ccc2sn1-c1ccccc1` gave CHO-K1 Ca ag inactive, M1 antag inactive, M1 PAM inactive, M1 ag 16.0, CHO-K1 Ca antag inactive and M1 PAM parental inactive.
For CN(C)S(=O)(=O)c1cccc(NC(=O)Cn2cc(C(F)(F)F)cc(Cl)c2=O)c1 the results were CHO-K1 Ca ag inactive, M1 antag inactive, M1 PAM inactive, M1 ag inactive, CHO-K1 Ca antag inactive and M1 PAM parental inactive.
`COC(=O)c1ccc(CN2CCCC(CNC(=O)Cc3ccc(OC)cc3)C2)cc1` (stereo not drawn) gave CHO-K1 Ca ag inactive, M1 antag inactive, M1 PAM inactive, M1 ag 30, CHO-K1 Ca antag inactive and M1 PAM parental inactive.
Screening CCCS(=O)(=O)NC(=O)C1(C)CCCN(C(=O)CSc2ccccc2)C1 (stereo not drawn) returned CHO-K1 Ca ag inactive, M1 antag inactive, M1 PAM inactive, M1 ag inactive, CHO-K1 Ca antag inactive and M1 PAM parental inactive.
For CCC(C)(C)c1ccc(OCCCC[n+]2cccc(C)c2)c(C(C)(C)CC)c1 the results were CHO-K1 Ca ag inactive, M1 antag 25, M1 PAM inactive, M1 ag inactive, CHO-K1 Ca antag inactive and M1 PAM parental inactive.
Screening Cc1ccc2c(C)c(C(=O)N(Cc3cccs3)C3CCS(=O)(=O)C3)oc2c1 (stereo not drawn) returned CHO-K1 Ca ag inactive, M1 antag inactive, M1 PAM 24, M1 ag inactive, CHO-K1 Ca antag inactive and M1 PAM parental inactive.
`COc1ccc(S(N)(=O)=O)cc1C(=O)OCC(=O)N1c2ccccc2NC(=O)C1(C)C` gave CHO-K1 Ca ag inactive, M1 antag inactive, M1 PAM inactive, M1 ag inactive, CHO-K1 Ca antag inactive and M1 PAM parental inactive.
For c1ccc(N2CCN(Cc3ccc4c(c3)OCO4)CC2)nc1 the results were CHO-K1 Ca ag inactive, M1 antag inactive, M1 PAM inactive, M1 ag inactive, CHO-K1 Ca antag inactive and M1 PAM parental inactive.
`CCOc1cccc(OCCOCCN(C)C)c1` gave CHO-K1 Ca ag inactive, M1 antag inactive, M1 PAM inactive, M1 ag inactive, CHO-K1 Ca antag inactive and M1 PAM parental inactive.
O=C(CCC(=O)N(CC(=O)NC1CCCC1)C1CCCCC1)Nc1ccccn1 was read as CHO-K1 Ca ag inactive, M1 antag inactive, M1 PAM inactive, M1 ag inactive, CHO-K1 Ca antag 27 and M1 PAM parental inactive.
O=C(NCCN1CCOCC1)C1CCC(=O)N1Cc1ccccc1Cl (stereo not drawn) was read as CHO-K1 Ca ag inactive, M1 antag inactive, M1 PAM inactive, M1 ag inactive, CHO-K1 Ca antag inactive and M1 PAM parental inactive.
CCOc1cc2[nH]c(=O)n(Cc3ccccc3)c(=O)c2cc1OCC was read as CHO-K1 Ca ag inactive, M1 antag inactive, M1 PAM inactive, M1 ag inactive, CHO-K1 Ca antag 26 and M1 PAM parental inactive.
For COc1ccccc1-c1noc2c1C(=O)N(Cc1cn(C3CCCC3)nn1)CC2 the results were CHO-K1 Ca ag inactive, CHO-K1 Ca antag inactive and M1 PAM parental inactive.
`CCC1(c2ccc(OC)cc2)NC(=O)N(CC(=O)NC2CCCCC2C)C1=O` (stereo not drawn) gave CHO-K1 Ca ag inactive, M1 antag inactive, M1 PAM inactive, M1 ag inactive, CHO-K1 Ca antag inactive and M1 PAM parental inactive.
`COCCNC(=O)c1ccc(N2CC3CC(C2)c2cccc(=O)n2C3)c(NC(=O)c2ccc(Br)o2)c1` (stereo not drawn) gave CHO-K1 Ca ag inactive, M1 antag inactive, M1 PAM inactive, M1 ag inactive, CHO-K1 Ca antag inactive and M1 PAM parental inactive.
For CCOC(=O)C1=CN(Cc2ccco2)S(=O)(=O)N(C)C1c1ccc(F)c(Cl)c1 (stereo not drawn) the results were CHO-K1 Ca ag inactive, M1 antag inactive, M1 PAM inactive, M1 ag inactive, CHO-K1 Ca antag inactive and M1 PAM parental inactive.
`CCN(CC)CCN(C(=O)c1ccc([N+](=O)[O-])cc1)c1nc2ccc(OC)cc2s1` gave CHO-K1 Ca ag inactive, M1 antag inactive, M1 PAM inactive, M1 ag inactive, CHO-K1 Ca antag inactive and M1 PAM parental inactive.
